We go through 14 molecules from PubChem BioAssay (NCI).

About 83,000 compounds went through this panel and 20% of them were active in at least one assay; those are over-represented in the sample as a whole.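 Compound tested at a single concentration for 48 hours in 96-well plates; a percent growth value below 10 was scored as active.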 Values without a mark were called inactive. Activity calls are given as the source filed them.

Among the test systems are SR leukemia; RPMI-8226 leukemia; OVCAR-8 ovarian; OVCAR-5 ovarian; OVCAR-4 ovarian; SK-OV-3 ovarian; IGROV1 ovarian; OVCAR-3 ovarian; NCI/ADR-RES ovarian.
Test in all cases: NCI-60 one-dose screen, 48 h (100 = growth as untreated, 0 = no growth, -100 = all killed)
Holding throughout (details): 10 µM unless noted

`NS(=O)(=O)c1ccc(N2CC(c3nc4ccccc4[nH]3)CC2=O)cc1` (stereo unspecified): the growth with SR leukemia is 95.5%; in the experiment on RPMI-8226 leukemia it was 103%; in the experiment on OVCAR-8 ovarian it was 99.9%; with OVCAR-5 ovarian, 84.4%; with OVCAR-4 ovarian, 97.3%; in the experiment on SK-OV-3 ovarian, 89.7%. Moreover, the growth was 97.2% with IGROV1 ovarian, 104% with OVCAR-3 ovarian and 103% in the experiment on NCI/ADR-RES ovarian.
Consider `c1ccc2nc(N/N=C3\CCCCC3C3CCCCC3)ccc2c1` (stereo unspecified), for which the growth with SR leukemia was -17.5% (active); with RPMI-8226 leukemia, -18.8% (active); in the experiment on OVCAR-8 ovarian, 83.6%; with OVCAR-5 ovarian it was 58%; in the experiment with OVCAR-4 ovarian, 51.1%; with SK-OV-3 ovarian, 88.6%. The growth is 44.4% in the experiment on IGROV1 ovarian, 33.2% in the experiment with OVCAR-3 ovarian and 57.2% in the experiment with NCI/ADR-RES ovarian.
Take `O=CN1N=C(c2ccc(Cl)cc2)CC1c1cccc(Nc2ccnc3cc(Cl)ccc23)c1` (stereo unspecified): the growth is 1.88% (active) in the experiment on SR leukemia; 13.4% in the experiment with RPMI-8226 leukemia; 12.6% in the experiment with OVCAR-8 ovarian; 34.6% in the experiment on OVCAR-5 ovarian; 29.2% with OVCAR-4 ovarian; 19.2% in the experiment with SK-OV-3 ovarian. Besides, the growth was 34.4% in the experiment with IGROV1 ovarian, 16.3% with OVCAR-3 ovarian and 2.47% (active) in the experiment on NCI/ADR-RES ovarian.
Regarding `O=C(Nc1ccc2c(c1)C(=O)c1ccccc1-2)c1ccccc1`, the growth in the experiment with SR leukemia is 81.7%; in the experiment on RPMI-8226 leukemia it was 63.5%; in the experiment on OVCAR-8 ovarian it was 37.8%; in the experiment with OVCAR-5 ovarian, 85.9%; in the experiment on OVCAR-4 ovarian, 15.9%; with SK-OV-3 ovarian, 110%. Also, the growth is 73.4% with IGROV1 ovarian, 79.5% with OVCAR-3 ovarian and 70.4% with NCI/ADR-RES ovarian.
With `Clc1ccc(C2=NN(c3ccc(Cl)cc3)C(c3cccc(Nc4ccnc5cc(Cl)ccc45)c3)C2)cc1` (stereo unspecified), the growth was 77% in the experiment on SR leukemia; 71.7% in the experiment with RPMI-8226 leukemia; 80.4% with OVCAR-8 ovarian; 93.5% with OVCAR-5 ovarian; 73% in the experiment with OVCAR-4 ovarian; 60.7% in the experiment with SK-OV-3 ovarian. The results for the growth in the experiment with IGROV1 ovarian, in the experiment on OVCAR-3 ovarian and in the experiment with NCI/ADR-RES ovarian were 75.4%, 85.8% and 74.1%, respectively.
For `O=C(CNC(=O)c1cccc2ccccc12)Nc1ccccc1Cc1ccccc1`, the growth in the experiment on SR leukemia is 18.8% [5 µM]; with RPMI-8226 leukemia, 39.1% [5 µM]; in the experiment on OVCAR-8 ovarian it was 37.6% [5 µM]; in the experiment with OVCAR-5 ovarian it was 66.4% [5 µM]; in the experiment on OVCAR-4 ovarian it was 81.2% [5 µM]; in the experiment on SK-OV-3 ovarian, 45% [5 µM]. Moreover, the growth is 53% [5 µM] in the experiment on IGROV1 ovarian, 15.5% [5 µM] in the experiment with OVCAR-3 ovarian and 17% [5 µM] in the experiment with NCI/ADR-RES ovarian.
As to `CCCCCc1c(C)[nH]c(/C=C2\N=C(c3ccc[nH]3)C=C2OCc2ccccc2)c1C`, the growth with SR leukemia is -26.1% [100 µM] (active); in the experiment with RPMI-8226 leukemia, -46.2% [100 µM] (active); in the experiment with OVCAR-8 ovarian, -64.2% [100 µM] (active); in the experiment on OVCAR-5 ovarian, -98% [100 µM] (active); in the experiment with OVCAR-4 ovarian, -89.3% [100 µM] (active); with SK-OV-3 ovarian, -97.1% [100 µM] (active). The growth in the experiment on IGROV1 ovarian is -66% [100 µM] (active); in the experiment with OVCAR-3 ovarian, -89% [100 µM] (active); in the experiment with NCI/ADR-RES ovarian, -48.5% [100 µM] (active).
For the molecule `O=C(CNC(=O)c1cccc2ccccc12)Nc1ccccc1Oc1cccc(O)c1`, the growth was 18.7% [5 µM] with SR leukemia; 25.9% [5 µM] with RPMI-8226 leukemia; 15.3% [5 µM] with OVCAR-8 ovarian; 39.9% [5 µM] in the experiment on OVCAR-5 ovarian; 59.1% [5 µM] in the experiment on OVCAR-4 ovarian; 7.7% [5 µM] (active) in the experiment on SK-OV-3 ovarian. The growth was 42.9% [5 µM] with IGROV1 ovarian, -10.8% [5 µM] (active) in the experiment with OVCAR-3 ovarian and 13% [5 µM] in the experiment on NCI/ADR-RES ovarian.
Take `c1ccc(-c2n(Cc3ccc4ccccc4c3)cc[n+]2Cc2ccc3ccccc3c2)cc1`: the growth is -42.2% (active) with SR leukemia; -37% (active) with RPMI-8226 leukemia; -72.4% (active) in the experiment with OVCAR-8 ovarian; -35.9% (active) in the experiment on OVCAR-5 ovarian; -28.1% (active) in the experiment on OVCAR-4 ovarian; -6.1% (active) with SK-OV-3 ovarian. Besides, the growth is -67.8% (active) with IGROV1 ovarian, -89.8% (active) in the experiment on OVCAR-3 ovarian and 82.2% in the experiment with NCI/ADR-RES ovarian.
With `O=C(O)CCC(=O)OC[C@@H](NC(=O)C(Cl)Cl)[C@H](O)c1ccc([N+](=O)[O-])cc1`, the growth with SR leukemia is 95.9%; in the experiment on RPMI-8226 leukemia, 89.5%; in the experiment with OVCAR-8 ovarian, 94.4%; in the experiment with OVCAR-5 ovarian it was 93.5%; in the experiment with OVCAR-4 ovarian, 102%; in the experiment on SK-OV-3 ovarian it was 107%. The growth in the experiment on IGROV1 ovarian is 97.2%; in the experiment on OVCAR-3 ovarian, 121%; in the experiment with NCI/ADR-RES ovarian, 101%.
In the case of `OCCCc1n(Cc2ccc3ccccc3c2)c2ccccc2[n+]1Cc1ccc2ccccc2c1`, the growth in the experiment with SR leukemia is -30.9% (active); in the experiment on RPMI-8226 leukemia, 2.19% (active); in the experiment with OVCAR-8 ovarian, 15.2%; with OVCAR-5 ovarian it was 31%; in the experiment on OVCAR-4 ovarian it was 22.3%; with SK-OV-3 ovarian, 62.2%. For the same molecule, the growth with IGROV1 ovarian was -42.2% (active); in the experiment with OVCAR-3 ovarian, 0.774% (active); in the experiment on NCI/ADR-RES ovarian, 90.5%.
Regarding `Cc1csc(C#Cc2cncc(O)c2)n1`, the growth is 110% with SR leukemia; 98.5% in the experiment with RPMI-8226 leukemia; 102% in the experiment with OVCAR-8 ovarian; 90.9% in the experiment with OVCAR-5 ovarian; 125% with OVCAR-4 ovarian; 108% in the experiment with SK-OV-3 ovarian. Besides, the growth in the experiment with IGROV1 ovarian is -14% (active); in the experiment on OVCAR-3 ovarian it was 111%; in the experiment with NCI/ADR-RES ovarian, 113%.
Take `O=C(N/N=C/c1cccc(O)c1)c1ccc(C(F)(F)F)nc1Nc1cccc(C(F)(F)F)c1`: the growth in the experiment on SR leukemia was -38.7% (active); in the experiment on RPMI-8226 leukemia, -37.2% (active); in the experiment on OVCAR-8 ovarian it was 18.1%; in the experiment with OVCAR-5 ovarian, 34.3%; with OVCAR-4 ovarian, 10.5%; with SK-OV-3 ovarian it was 24.6%. In addition, the growth with IGROV1 ovarian is 15%; with OVCAR-3 ovarian, -12.2% (active); with NCI/ADR-RES ovarian it was 13.6%.
Turning to `COc1cc(C2CC(C3C(=O)N(C)C(=O)N(C)C3=O)=NN2c2cc(Cl)cc(Cl)c2)cc(OC)c1OC` (stereo unspecified), the growth with SR leukemia was 94.5%; with RPMI-8226 leukemia it was 85.7%; in the experiment on OVCAR-8 ovarian it was 96.7%; in the experiment with OVCAR-5 ovarian, 108%; with OVCAR-4 ovarian, 96%; with SK-OV-3 ovarian, 95.6%. Also, the growth in the experiment with IGROV1 ovarian is 102%; in the experiment with OVCAR-3 ovarian, 97.2%; in the experiment on NCI/ADR-RES ovarian it was 87.2%.
